{"source": "PubChem BioAssay (NCATS)", "note": "Inconclusive results are not listed. Values without a mark were called inactive. Calls come from the whole dose curve. % is set by controls: 0 for no effect and ±100 for the full control effect.", "data": [{"assay": "Natriuretic polypeptide receptor (hNpr1) antagonism - Pilot counterscreen GloSensor control cell line (AID 1347045)", "conditions": "HEK293 cGMP GloSensor cells, SNP-stimulated luminescence, 20 min; series mostly up to 38.3 µM; activity change, negative = inhibition: at the top concentration", "summary_of_the_method": "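HEK293 cells carrying the GloSensor cGMP sensor (GIP/pGS-40F) were loaded with 2% GloSensor reagent for 2 h, exposed to compounds for 30 min, and then stimulated with 50 uM sodium nitroprusside for 20 min at room temperature.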", "units": {"activity change, negative = inhibition": "%"}, "values": [{"smiles": "N[C@@H](Cc1ccc(F)cc1)C(=O)O", "activity change, negative = inhibition": -0.249}, {"smiles": "O=C(O)c1ccccc1Nc1ccccc1", "activity change, negative = inhibition": -24.8}, {"smiles": "NCC(O)C1CCCCCCC1", "note": "(configuration not stated)", "activity change, negative = inhibition": 2.69}, {"smiles": "O=C(O)c1cc2cc(F)ccc2[nH]1", "activity change, negative = inhibition": 3.24}, {"smiles": "CC(C)NC[C@H](O)COc1cccc2ccccc12", "activity change, negative = inhibition": 11.3}, {"smiles": "Cn1cc(C(=O)OCC2CCN(CCNS(C)(=O)=O)CC2)c2ccccc21", "activity change, negative = inhibition": 5.55}, {"smiles": "CCCCCC(O)CCCC(=O)O", "note": "(configuration not stated)", "activity change, negative = inhibition": -0.0958}, {"smiles": "Cc1ccc2c(c1)C(N1CCN(C)CC1)=Nc1cccnc1N2", "activity change, negative = inhibition": -5.53}, {"smiles": "CNCCc1cnc(CCC(c2ccccc2)c2ccccc2)[nH]1", "activity change, negative = inhibition": -1.27}, {"smiles": "Cc1cccc(C(=O)NCN2CCN(c3ccccc3C#N)CC2)c1", "activity change, negative = inhibition": -7.71}, {"smiles": "CC(C)C[C@H](NC(=O)[C@H](O)[C@H](N)Cc1ccccc1)C(=O)O", "activity change, negative = inhibition": 3.56}, {"smiles": "O=C(O)Cc1ccc(O)c(O)c1", "activity change, negative = inhibition": -2.49}, {"smiles": "N[C@@H](CCCC(=O)O)C(=O)O", "activity change, negative = inhibition": -7.07}, {"smiles": "CCCCCCC(=O)OC1CC(C)(C)NC(C)(C)C1", "activity change, negative = inhibition": 0.439}, {"smiles": "COCc1nc2c([nH]1)c(=O)n(C)c(=O)n2CC(C)C", "activity change, negative = inhibition": 30.1}, {"smiles": "C=CCN1CCc2c(cc(O)c(O)c2Br)[C@@H](c2ccccc2)C1", "activity change, negative = inhibition": 7.44}, {"smiles": "CCCCCCCCCC(=O)NC(CN1CCOCC1)[C@H](O)c1ccccc1", "note": "(some centres not stated)", "activity change, negative = inhibition": -1.95}, {"smiles": "C[C@](Cc1ccc(O)c(O)c1)(NN)C(=O)O", "activity change, negative = inhibition": 17.3}, {"smiles": "CC1=C(/C=C/C(C)=C/C=C/C(C)=C\\C(=O)O)C(C)(C)CCC1", "activity change, negative = inhibition": 0.801}, {"smiles": "CCCCC[C@H](CC(=O)NO)C(=O)N[C@H](C(=O)N1CCC[C@H]1CO)C(C)C", "activity change, negative = inhibition": 5.38}, {"smiles": "NC(N)=N[C@@H](CCC(=O)O)C(=O)O", "activity change, negative = inhibition": 2.01}, {"smiles": "COC(=O)C(N)Cc1ccc(Cl)cc1", "note": "(configuration not stated)", "activity change, negative = inhibition": 1.7}]}]}
